For 71 compounds, growth inhibition call results are on record in the antibiotic and cytotoxicity screens of Wong et al. (2023).

Among all 39,000 compounds or so, about 500 (1.3%) were called active. The entries come from a sample that favours actives as a whole.

The test deals with S. aureus RN4220. Briefly: growth inhibition call (relative growth <= 0.2). As to conditions: 50 µM.
For the compound `Cc1cc(NN)nc(SCC(=O)NN)n1`, the growth inhibition call was “inactive”.

Consider `CC1(C)SC2C(NC(=O)C(N)c3ccc(O)cc3)C(=O)N2C1C(=O)O` (stereo unspecified), for which the growth inhibition call is “active”.

With `C[C@H](CO)N1C[C@H](C)[C@H](CN(C)Cc2ccc(Oc3ccccc3)cc2)Oc2ccc(NS(=O)(=O)c3ccc(F)cc3)cc2CC1=O`, the growth inhibition call is “inactive”.

As to `O=C(C[C@@H]1CC[C@H]2[C@@H](COC[C@H](O)CN2C(=O)Nc2ccc(C(F)(F)F)cc2)O1)NCc1ccncn1`, the growth inhibition call was “inactive”.

As to `C[C@@H]1CCCCO[C@H](CN(C)C(=O)NC2CCCCC2)[C@@H](C)CN([C@@H](C)CO)C(=O)c2cc(NC(=O)CCC(F)(F)F)ccc2O1`, the growth inhibition call is “inactive”.

Take `c1ccc(Nc2nc(-c3ccccc3)nc3ccccc23)cc1`: the growth inhibition call was “inactive”.

For `C[C@@H](NC(=O)COc1ccccc1)C(=O)O`, the growth inhibition call is “inactive”.

Take `Cc1c(-c2c(-c3ccc(F)o3)sc3ncnc(O[C@H](Cc4ccccc4OCc4ccnn4CC(F)(F)F)C(=O)O)c23)ccc(OCCN2CCN(C)CC2)c1Cl`: the growth inhibition call is “active”.

For `C[C@@H]1CN([C@@H](C)CO)C(=O)c2cc(NS(=O)(=O)c3ccccc3)ccc2O[C@@H](C)CCCCO[C@H]1CN(C)S(=O)(=O)c1cn(C)cn1`, the growth inhibition call was “inactive”.

As for `C[C@@H]1CCCCO[C@@H](CN(C)C(=O)CCCN(C)C)[C@H](C)CN([C@@H](C)CO)C(=O)c2cc(NC(=O)Nc3ccc(F)cc3)ccc2O1`, the growth inhibition call is “inactive”.

As to `NCC1OC(OC2C(CO)OC(OC3C(O)C(N)CC(N)C3OC3OC(CN)C(O)C(O)C3N)C2O)C(N)C(O)C1O.O=S(=O)(O)O.O=S(=O)(O)O.O=S(=O)(O)O` (stereo unspecified), the growth inhibition call is “inactive”.

`CS(=O)(=O)N1[C@@H]2c3ccc(-c4ccccc4)c(=O)n3C[C@H]1[C@H](CO)[C@H]2C(=O)NCC1CC1`: the growth inhibition call is “inactive”.

Take `C[C@@H]1CN([C@@H](C)CO)C(=O)c2cc(NS(=O)(=O)c3cn(C)cn3)ccc2O[C@@H](C)CCCCO[C@@H]1CN(C)Cc1ccc(C(F)(F)F)cc1`: the growth inhibition call is “inactive”.

As to `CCC(=C(CC)c1ccc(O)cc1)c1ccc(O)cc1`, the growth inhibition call was “inactive”.

As to `C[C@H](O)C#Cc1cnc2c(c1)C(=O)N([C@H](C)CO)C[C@@H](C)[C@@H](CN(C)Cc1cncnc1)O2`, the growth inhibition call was “inactive”.

As to `NC(=O)N1C(=O)[C@H]2[C@H](C1=O)[C@H]1C=C(CCCO)[C@@H]2[C@H](c2cccs2)N1Cc1cc2c(cc1Br)OCO2`, the growth inhibition call was “inactive”.

Take `OCC(O)C(O)C(O)C(O)CO` (stereo unspecified): the growth inhibition call is “inactive”.

Regarding `COC(=O)c1cn(CCNC(=O)[C@@H](NS(=O)(=O)c2ccc(C)cc2)C(C)C)nn1`, the growth inhibition call was “inactive”.

For the compound `C[C@H]1CCCCO[C@@H](CN(C)C(=O)Nc2ccc3c(c2)OCO3)[C@@H](C)CN([C@@H](C)CO)C(=O)c2cc(NS(=O)(=O)c3ccccc3)ccc2O1`, the growth inhibition call was “inactive”.

`O=C(O)c1ccc(S(=O)(=O)N(Cc2ccc(OC(F)(F)F)cc2)c2ncc(C(F)(F)F)cc2Cl)cc1`: the growth inhibition call was “active”.

On to `[N-]=[N+]=NCCOCCNC(=O)CCCOc1ccc(CS(=O)c2nnc(-c3ccc(F)cc3)o2)nc1` (stereo unspecified), for which the growth inhibition call was “active”.

In the case of `O=C(C[C@H]1CC[C@H]2[C@@H](COC[C@H](O)CN2C(=O)Nc2ccc(Cl)c(Cl)c2)O1)NCc1ccc(Cl)c(Cl)c1`, the growth inhibition call was “inactive”.

In the case of `C[C@@H]1CN([C@H](C)CO)C(=O)Cc2cc(NS(=O)(=O)c3cn(C)cn3)ccc2O[C@H]1CN(C)CC1CCCCC1`, the growth inhibition call was “inactive”.

Regarding `C[C@@H]1CN([C@@H](C)CO)C(=O)c2c(c3ccccc3n2C)-c2ccccc2CO[C@@H]1CN(C)Cc1cccc(C(F)(F)F)c1`, the growth inhibition call is “inactive”.

As for `COc1ccc(CN(C)C[C@@H]2Oc3ccc(NC(=O)Nc4ccc(C(F)(F)F)cc4)cc3C(=O)N([C@H](C)CO)C[C@@H]2C)cc1`, the growth inhibition call is “active”.

With `CO[C@H]1O[C@H](CO)[C@@H](OC(=O)Nc2ccc(Br)cc2)[C@@H]2OC(=O)[C@H](Cc3cccc(Br)c3)C/C=C/C[C@@H](Cc3cccc(Br)c3)C(=O)O[C@@H]12`, the growth inhibition call was “inactive”.

Regarding `O=C(C[C@@H]1C[C@@H]2c3cc(NS(=O)(=O)c4ccc(F)cc4)ccc3O[C@@H]2[C@H](CO)O1)NCc1cccc(F)c1`, the growth inhibition call was “inactive”.

Take `Cc1cc(Cl)cc2sc(N(Cc3ccccn3)C(=O)c3ccc(S(=O)(=O)N4CCCC4)cc3)nc12`: the growth inhibition call was “inactive”.

Regarding `C[C@@H]1CN([C@@H](C)CO)S(=O)(=O)c2ccc(C#CCN(C)C)cc2O[C@@H]1CN(C)C(=O)C1CCCCC1`, the growth inhibition call is “inactive”.

With `NCCC(O)C(=O)NC1CC(N)C(OC2OC(CN)C(O)C(O)C2O)C(O)C1OC1OC(CO)C(O)C(N)C1O.O` (stereo unspecified), the growth inhibition call was “inactive”.

With `C[C@H](CO)N1C[C@H](C)[C@H](CN(C)Cc2ccc(Cl)c(Cl)c2)Oc2ccc(NC(=O)Cn3cnnn3)cc2CC1=O`, the growth inhibition call is “inactive”.

With `O=C1O[C@@H](c2ccccc2)[C@@H](c2ccccc2)N2[C@@H](c3ccc(O)cc3)[C@]3(C(=O)Nc4ccc(C#CC5=CCCCC5)cc43)[C@@H](C(=O)N3CCCCCCC3)[C@H]12`, the growth inhibition call is “inactive”.

In the case of `O=C1CN(N=Cc2ccc(-c3ccc([N+](=O)[O-])cc3)o2)C(=O)[N-]1.[Na+]`, the growth inhibition call is “inactive”.

With `Cc1ccc(S(=O)(=O)Nc2ccc3c(c2)C(=O)N([C@H](C)CO)C[C@@H](C)[C@@H](CN(C)C(=O)CCC(F)(F)F)OCCCC[C@H](C)O3)cc1`, the growth inhibition call is “inactive”.

With `COc1ccc(S(=O)(=O)N[C@H]2CC[C@H](CCNC(=O)CN3CCOCC3)O[C@@H]2CO)cc1`, the growth inhibition call was “inactive”.

On to `C[C@@H]1CN([C@H](C)CO)C(=O)c2c(c3ccccc3n2C)-c2ccccc2CO[C@@H]1CN(C)Cc1ccc(C(=O)O)cc1`, for which the growth inhibition call is “inactive”.

As to `CN(C)CC(=O)N[C@H]1C=C[C@H](CC(=O)O)O[C@H]1CO`, the growth inhibition call is “inactive”.

Take `COc1cccc2c1C(=O)c1c(O)c3c(c(O)c1C2=O)CC(O)(C(=O)CO)CC3OC1CC(N)C(O)C(C)O1.Cl` (stereo unspecified): the growth inhibition call was “inactive”.

Consider `NC1=CC(=O)c2ccccc2C1=O`, for which the growth inhibition call is “inactive”.

In the case of `O=C1O[C@H](c2ccccc2)[C@H](c2ccccc2)N2[C@H]1[C@@H](C(=O)O)[C@]1(C(=O)Nc3ccc(C#CC4=CCCCC4)cc31)[C@H]2c1ccccc1OCCO`, the growth inhibition call was “active”.

In the case of `C[C@@H]1CN([C@H](C)CO)C(=O)c2cc(NS(=O)(=O)c3ccc(F)cc3)ccc2O[C@@H](C)CCCCO[C@H]1CN(C)C(=O)Nc1ccccc1`, the growth inhibition call is “inactive”.

Regarding `COc1ccc(/C=C/CN2CCC(C(=O)N[C@@H](c3ccc(F)cc3)c3ccc4ccccc4n3)CC2)cc1`, the growth inhibition call is “inactive”.

As for `Cc1noc(C)c1S(=O)(=O)Nc1ccc2c(c1)C(=O)N([C@@H](C)CO)C[C@H](C)[C@@H](CN(C)Cc1ccc3c(c1)OCO3)O2`, the growth inhibition call was “inactive”.

`C[C@@H]1CN([C@H](C)CO)C(=O)c2cc(NS(=O)(=O)c3cn(C)cn3)ccc2O[C@H]1CN(C)Cc1ccc(C(=O)Nc2ccccc2N)cc1`: the growth inhibition call is “inactive”.

With `C[C@H]1CN([C@@H](C)CO)C(=O)c2cc(C#CC3(O)CCCC3)cnc2O[C@@H]1CN(C)S(C)(=O)=O`, the growth inhibition call was “inactive”.

As for `Cc1noc(C)c1S(=O)(=O)N(C)C[C@@H]1Oc2ccc(NS(C)(=O)=O)cc2CC(=O)N([C@H](C)CO)C[C@H]1C`, the growth inhibition call is “inactive”.

Turning to `COc1ccc(NC(=O)N(C)C[C@@H]2OCCCC[C@H](C)Oc3ccc(NC(=O)C4CCCCC4)cc3C(=O)N([C@H](C)CO)C[C@H]2C)cc1`, the growth inhibition call is “inactive”.

For `Nc1nnc(CC(=O)N2CCCCC2)o1`, the growth inhibition call is “inactive”.

As for `CO/N=C(\C(=O)N[C@@H]1C(=O)N2C(C(=O)O[C@@H](C)OC(C)=O)=C(COC(N)=O)CS[C@H]12)c1ccco1`, the growth inhibition call is “inactive”.

For the compound `CCCNC(=O)C[C@H]1CC[C@H]2[C@@H](COc3ccc(NC(=O)c4ccc5c(c4)OCO5)cc3C(=O)N2C)O1`, the growth inhibition call was “inactive”.

On to `C[C@H](CO)N1C[C@H](C)[C@@H](CN(C)Cc2ccc(Oc3ccccc3)cc2)Oc2ccc(NC(=O)c3ccncc3)cc2C1=O`, for which the growth inhibition call was “inactive”.

Consider `Cc1c2oc3c(C)ccc(C(=O)N[C@@H]4C(=O)N[C@H](C(C)C)C(=O)N5CCC[C@H]5C(=O)N(C)CC(=O)N(C)[C@@H](C(C)C)C(=O)O[C@@H]4C)c3nc-2c(C(=O)N[C@@H]2C(=O)N[C@H](C(C)C)C(=O)N3CCC[C@H]3C(=O)N(C)CC(=O)N(C)[C@@H](C(C)C)C(=O)O[C@@H]2C)c(N)c1=O`, for which the growth inhibition call was “inactive”.

As for `C[C@@H]1CN([C@H](C)CO)C(=O)CCCn2cc(nn2)CO[C@H]1CN(C)C(=O)Nc1ccc(C(F)(F)F)cc1`, the growth inhibition call was “active”.

Turning to `O=c1[nH]c(=O)n([C@@H]2C[C@@H](O)[C@@H](CO)O2)cc1F`, the growth inhibition call was “active”.

Consider `COc1ccc(S(=O)(=O)N(C)C[C@@H]2Oc3ccc(NC(=O)C4CC4)cc3CC(=O)N([C@@H](C)CO)C[C@H]2C)cc1`, for which the growth inhibition call is “inactive”.

With `C[C@@H]1CN([C@@H](C)CO)C(=O)c2cc(NS(=O)(=O)c3cn(C)cn3)ccc2O[C@@H](C)CCCCO[C@@H]1CN(C)C(=O)Nc1ccc(C(F)(F)F)cc1`, the growth inhibition call was “active”.

As to `COc1cc(-c2cc(=O)c3c(=O)cc(-c4ccc(O)c(OC)c4)n(CCc4ccccc4)c3s2)ccc1O`, the growth inhibition call is “inactive”.

In the case of `C[C@@H]1CN([C@@H](C)CO)C(=O)c2cc(-c3cccc(C(=O)N(C)C)c3)cnc2O[C@H]1CN(C)S(=O)(=O)c1ccc(F)cc1`, the growth inhibition call was “inactive”.

For `COc1ccc(CN(C)C[C@@H]2OCCCC[C@@H](C)Oc3ccc(NC(=O)Nc4ccc(C(F)(F)F)cc4)cc3C(=O)N([C@@H](C)CO)C[C@@H]2C)cc1`, the growth inhibition call is “inactive”.

Take `Cc1ccc(C(=O)O)c(=O)n1C`: the growth inhibition call was “inactive”.

Take `Nc1cc(=O)[nH]c(=O)n1-c1ccc(Cl)cc1`: the growth inhibition call was “inactive”.

Take `C[C@H](CO)N1C[C@H](C)[C@H](CN(C)S(=O)(=O)c2ccc(F)cc2)Oc2c(NC(=O)C3CCOCC3)cccc2C1=O`: the growth inhibition call is “inactive”.

Turning to `C[C@@H]1CN([C@H](C)CO)C(=O)c2c(c3ccccc3n2C)-c2ccccc2CO[C@@H]1CN(C)Cc1ccccc1`, the growth inhibition call is “inactive”.

Regarding `Clc1ccc(C(Cn2ccnc2)OCc2ccsc2Cl)c(Cl)c1` (stereo unspecified), the growth inhibition call is “active”.

Regarding `COc1cccc(C#Cc2cnc3c(c2)C(=O)N([C@@H](C)CO)C[C@H](C)[C@@H](CN(C)C(=O)C2CCOCC2)O3)c1`, the growth inhibition call is “inactive”.

In the case of `Cc1noc(C)c1NC(=O)N(C)C[C@@H]1Oc2c(NC(=O)c3ccncc3)cccc2C(=O)N([C@@H](C)CO)C[C@H]1C`, the growth inhibition call was “inactive”.

For `C[C@@H]1CN([C@H](C)CO)C(=O)c2cccc(NS(=O)(=O)c3ccccc3)c2O[C@H]1CN(C)C(=O)Nc1cccc2ccccc12`, the growth inhibition call was “inactive”.

For the compound `CCC1OC(=O)C(C)C(OC2CC(C)(OC)C(O)C(C)O2)C(C)C(OC2OC(C)CC(N(C)C)C2O)C(C)(O)CC(C)C2NC(COCCOC)OC(C2C)C1(C)O` (stereo unspecified), the growth inhibition call is “active”.

With `CCCC[P+](CCCC)(CCCC)Cc1ccc(NC(=O)[C@@H](Cc2ccc3ccccc3c2)N=C(NC2CCCCC2)NC2CCCCC2)cc1`, the growth inhibition call was “active”.

With `O=C(C[C@@H]1CC[C@@H]2[C@H](COC[C@H](O)CN2C(=O)Nc2ccc(Cl)c(Cl)c2)O1)NCc1ccc(Cl)c(Cl)c1`, the growth inhibition call was “inactive”.

Turning to `Cc1noc(C)c1NC(=O)Nc1cccc2c1O[C@H](CN(C)Cc1ccc(C(=O)Nc3ccccc3N)cc1)[C@H](C)CN([C@@H](C)CO)C2=O`, the growth inhibition call is “inactive”.
